Compound activity from PubChem BioAssay.
EWS-Fli block: inhibitors of EWS/Fli oncoprotein transcriptional activity. A673 NR0B1-luciferase reporter, viability-normalised. inhibition, % at 12.6 µM. 0.67% of 350,000 active. AID 651661;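 active = mean inhibition of at least 50% after viability correction, with every replicate also passing that limit; inconclusive = mean reaches 50% but only one of two replicates passes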;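 also: firefly luciferase signal divided by Alamar Blue viability fluorescence both relative to DMSO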
Env fusion inh: blocks HIV Env-driven cell-cell fusion; HeLa-JRFL Env/CEM21 cell fusion, luciferase; inhibition, % at 12.3 µM; 1.1% of 360,000 active;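 active = mean replicate inhibition score of at least 50 and every replicate individually at or above 50; inconclusive = only one of the two criteria met; inactive = mean below 50 and not all replicates reaching 50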;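 also: 0% = plate neutral controls and 100% = maraviroc near 300 nM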
PAX8 inh HTS: lowers PAX8-driven luciferase in RMG-I cells | RMG-I TPO-luciferase reporter, SteadyGlo, 24 h | inhibition, % at 12.6 µM | 1.2% of 360,000 active | AID 652154;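 active = mean replicate inhibition at least 60% with every replicate also reaching 60%; inconclusive = only one of the two criteria is met; inactive = mean below 60% and not all replicates reaching 60%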;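 also: luciferase light reporting Pax8 driven TPO promoter activity; plate controls were median of neutral control wells for no effect and mitoxantrone controls for full effect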
F508del corr: correctors of CFTR F508del function in bronchial epithelial cells; AID 720511; 0.36% of 350,000 active; activity (quench increase), % at 7.58 µM; CFBE cells, YFP halide quenching; stimulated with forskolin plus potentiator P3; % fluorescence drop versus neutral controls;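 active = mean added fluorescence quench of at least 8% versus neutral control, with both replicates also reaching 8%; inconclusive = only one of the mean or replicate conditions met; inactive = mean below 8% and not both replicates reaching 8%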;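 also: cells transiently co-express mutant CFTR-F508del with the halide-sensitive YFP; corrector assay measuring rescue of mutant channel to the surface after 24 h compound exposure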
FXN GAA850 act: increases GAA850 frataxin promoter reporter activity; HEK293 lucGAA850 FXN promoter luciferase reporter, 24 h; percent of 10 µM SAHA response; activation, % at 6 µM; 0.56% of 360,000 active;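 active = activation above the average of all compounds screened plus 3 SD, cutoff fixed separately per campaign, cut at about 7.5% in these data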;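 also: 0% = DMSO wells and 100% = 10 µM SAHA wells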
An asterisk follows results filed as active; u = inconclusive; x = not tested or not shown; [ ] = dose if it differs, or a comment. Most compounds without a hit are left out; they make up all but 2.5% or so of the library.

SMILES	EWS-Fli block	Env fusion inh	PAX8 inh HTS	F508del corr	FXN GAA850 act
O=C(C1CC1)N1CC(=O)N2[C@H](C1)[C@H](c1ccc(C#CC3CCCC3)cc1)[C@@H]2CO	-6	x	14	2	x
O=C(Cn1nc(CNc2ccc(Cl)cc2)[n+]2c1CCCCC2)c1ccccc1	0	22	17	-2	0
O=C(C[C@H]1CC[C@@H]2[C@H](COC[C@@H](O)CN2Cc2cccc(C(F)(F)F)c2)O1)NCc1ccncc1	2	x	-16	-1	x
C[C@@H]1CN([C@@H](C)CO)C(=O)c2cc(NS(=O)(=O)c3ccc(Cl)cc3)ccc2O[C@@H](C)CCCCO[C@@H]1CN(C)S(=O)(=O)c1ccc(Cl)cc1	-3	-55[16.7 µM]	15	2	x
CCOc1ccc2ccccc2c1/C=N\NC(=O)c1ccc([N+](=O)[O-])cc1	-7	-11	8	-1	0
COc1cccc(-c2ccc3c(c2)[C@@H]2[C@@H](CCN2S(=O)(=O)c2ccccc2C)[C@H](CO)N3C)c1	5	x	82*	2	x
Cc1sc(NC(=S)NC(=O)CCc2ccccc2)c(C(N)=O)c1C	49	-32	83*	12*	1
O=C(NCc1ccc(F)cc1)[C@H]1C[C@H]2C(=O)N3CCC[C@H]3C(=O)N2[C@H]1c1cccc(OCCO)c1	-11	7[16.7 µM]	1	-1	x
COc1cccc2c1-c1c(O)cccc1C2=O	-13	-41	-9	1	3
COc1ccc(NC(=O)CNCCC2=CCCCC2)cc1	x	60*	x	x	4
O=C(c1cccc(F)c1)N1CC(=O)N2[C@@H](CO)[C@@H](c3ccc(C#Cc4ccc(F)cc4)cc3)[C@@H]2C1	6	x	x	8.2*	x
COC(=O)c1[nH]c2c(c1C)C(=O)CC(c1cc(OC)ccc1OC)C2 (centres undefined)	54*	-105	21	4	-3
COc1ccccc1N(C)S(=O)(=O)c1ccc(C(=O)Nc2nccs2)cc1	-10	x	7	27*	0
C[C@@H]1CN([C@H](C)CO)S(=O)(=O)c2ccc(-c3ccncc3)cc2O[C@@H]1CN(C)Cc1ccc(Oc2ccccc2)cc1	44	59*[16.7 µM]	x	2	x
C[C@@H]1CN([C@@H](C)CO)C(=O)c2cc(NC(=O)Nc3ccc(C(F)(F)F)cc3)ccc2O[C@H]1CN(C)Cc1ccc(C(F)(F)F)cc1	-6	7[16.7 µM]	70*	1	x
Cc1ccccc1CN1C(=O)c2ccccc2C1c1nnnn1-c1ccc2c(c1)OCCO2 (centres undefined)	61*	-159	25	5	x
CCCN(C)C[C@@H]1Oc2cc(C#CCC3CCCC3)ccc2S(=O)(=O)N([C@H](C)CO)C[C@H]1C	43	39[16.7 µM]	71*	-1	x
COc1ccc(CN2C(=O)C(C)N(C(=O)c3c(F)cccc3F)c3ccccc32)cc1 (centres undefined)	15	25	6	x	-1
C[C@@H]1CCCCO[C@@H](CN(C)C(=O)Nc2ccc(F)cc2)[C@H](C)CN([C@H](C)CO)C(=O)c2cc(NS(=O)(=O)c3ccc(Cl)cc3)ccc2O1	9	-82[16.7 µM]	91*	-1	x
C(=NN1CCCCCC1)c1cccc2ccccc12	-17	-14	8	0	1
CC(=O)N1[C@@H]2c3ccc(-c4cccc(F)c4)c(=O)n3C[C@H]1[C@H](CO)[C@H]2C(=O)NCCCN(C)C	5	x	-13	3	x
COc1ccccc1NC(=O)N[C@@H]1CC[C@H](CC(=O)N2CCC(Cc3ccccc3)CC2)O[C@@H]1CO	-5	12[16.7 µM]	22	-1	x
O=c1ccc2c(-c3ccccc3)c3ccc(O)cc3oc-2c1	26	16	11	58*	0
COc1ccc(OCCN2C(=O)c3ccccc3C2=O)cc1	-18	-25	-32	0	4
CCN1CCN(C(=O)c2ccc(-c3nc4ccccc4s3)s2)CC1	-47	-26	-138	-1	6
SMILES	EWS-Fli block	Env fusion inh	PAX8 inh HTS	F508del corr	FXN GAA850 act
CO[C@H]1CN(C)C(=O)c2cc(NC(=O)c3ccc(F)cc3)ccc2OC[C@@H](C)N(C(=O)CC2CC2)C[C@H]1C	-1	x	x	-2	x
COc1cc(OC)c2c(-c3cccc(-c4ccc(O)cc4)c3)cc(=O)oc2c1	53*	-64	41	0	-3
O=C(N/N=C\c1c(O)ccc2ccccc12)c1cncc(Br)c1	0	21	65*	35*	-7
C[C@H](CO)N1C[C@H](C)[C@H](CN(C)S(=O)(=O)c2cccs2)Oc2ccc(NC(=O)Cc3ccccc3)cc2CC1=O	3	96*[16.7 µM]	2	-1	x
COc1cc(OC)cc(C2=Cc3ccccc3C(CC(C)=O)N2c2ccc(-c3cccs3)cc2)c1 (centres undefined)	3	17	70*	0	x
FC(F)(F)c1cnc(NNC(=S)Nc2ccccc2Cl)c(Cl)c1	x	33	74*	x	-10
COc1cccc(C#Cc2ccc([C@@H]3[C@@H](C#N)N(C(=O)C4CCC4)[C@H]3CO)cc2)c1	6	12[16.7 µM]	24	6	x
Oc1ccc(C[C@H]2CNC(=S)N2CC2CCCN2C[C@H](Cc2ccccc2)N2C[C@H](Cc3ccc(O)cc3)N(CCc3ccccc3)C2=S)cc1 (some centres undefined)	19	-25	91*	0	-11
CCCCCCCCN1C(=O)[C@@H](CC(=O)N2CCN(C(=O)c3ccco3)CC2)C[C@@]2(C(=O)OC)C1=C[C@H](C(C)(C)C)O[C@@H]2C	24	27	84*	-1	x
COc1ccccc1NC(=O)N1[C@@H]2CNC[C@H]1C2c1ccc(-c2cccc(C#N)c2)cc1 (some centres undefined)	x	x	x	3	x
Cc1c(Cl)cccc1NC(=O)Cn1cc(C(F)(F)F)cc(Cl)c1=O	-9	7	1	x	1
O=C(NC1CCCCC1)c1n[nH]c2c1CCCCC2	79*	69*	55	-2	-9
COCCNC(=O)C[C@@H]1CC[C@@H]2[C@@H](COc3ccc(NC(=O)Nc4ccccc4)cc3C(=O)N2C)O1	3	12[16.7 µM]	5	-1	x
COc1ccc(S(=O)(=O)Nc2ccc3c(c2)CC(=O)N([C@@H](C)CO)C[C@H](C)[C@H](CN(C)S(=O)(=O)c2ccccc2)O3)cc1	6	66*[16.7 µM]	-2	0	x
O=C(c1ccco1)N1c2ccccc2Sc2ccccc21	x	x	x	x	-1
Cc1cccc(N(Cc2ccccc2)C(=O)CCl)c1	52*	25	123*	-9	-10
